# Screening data as filed in PubChem BioAssay.
# tim23-1 inh: growth inhibitors of tim23-1 mutant yeast, primary screen, luminescence, uHTS. S. cerevisiae tim23-1 growth, BacTiter-Glo luminescence, 24 h. inhibition, % at 20 µM. hit rate 1.3% among 330,000. AID 463212, 2010;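 active = growth inhibition of the mutant yeast at or above 50%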;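 also: temperature-sensitive mutant grown at 25 °C; plate controls were DMSO-treated mutant yeast for no effect and medium wells lacking yeast for full effect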
# TIM10 inh: growth inhibitors of isogenic TIM10 control yeast, primary screen, counter-screen for tim10-1 yeast inhibitor project, luminescence, uHTS | S. cerevisiae TIM10 strain growth, BacTiter-Glo luminescence, 24 h | inhibition, % at 10 µM | AID 463195, 2010 | hit rate 1.4% among 330,000;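 active = inhibition of 40% or more at the single tested concentration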;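 also: wild-type TIM10 isogenic control strain grown at permissive 25 °C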
# SUMO Mot1 rescue: yeast Mot1-301 growth rescue at high temperature, primary screen, SUMOylation pathway inhibitor project, S. cerevisiae, ATP luminescence, 38.5C; hit rate 1% among 320,000; AID 2716, 2010; growth rescue, % at 18.8 µM; S. cerevisiae Mot1-301 growth rescue; percent above DMSO median, 100 means doubled;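 active = every valid replicate shows activation above 250% relative to neutral control wells; inactive = the rest, any valid replicate at or below 250%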;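 also: OY570 slx delta 5 strain wells were the positive control but not used for scaling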
# PfHsp90 set2: growth inhibition of PfHsp90-expressing yeast, primary screen, antimalarial PfHsp90 inhibitor project, S. cerevisiae, BacTiter-Glo luminescence, single point, set 2; BacTiter-Glo ATP, 48 h; yeast lacking PDR1 and PDR3 efflux regulators; inhibition, % at 9.4 µM; hit rate 0.32% among 310,000;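 active = every replicate shows inhibition above about 80%, whatever the replicate mean, limit read from the data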;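 also: 0% = DMSO neutral controls and 100% = 20 µM radicicol positive controls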
# tim10-1 inh: growth inhibitors of tim10-1 mutant yeast, primary screen, luminescence, uHTS. hit rate 2.2% among 330,000. S. cerevisiae tim10-1 ts strain growth, BacTiter-Glo, 24 h. inhibition, % at 20 µM;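 active = inhibition of at least 40%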;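 also: mutant grown at 25 °C; 0% = DMSO wells with yeast and 100% = wells holding no yeast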
# Mot1 SUMO dose: growth restoration of Mot1-301 yeast on galactose, dose response, SUMO pathway inhibitor project, whole organism, S. cerevisiae, ATP luminescence, cherry-picked samples. shares compounds with SUMO Mot1 rescue. S. cerevisiae Mot1-301 galactose growth, 24 h; -100 = growth of slx-deleted rescue strain. growth activity, percent, % at 42 µM. 2,300 tested, under 10 active;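 active = Signal drops as the depositor expects, and the fitted half-maximal dose is no more than ten times the top valid tested dose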;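 also: more negative values mean stronger growth rescue toward the control strain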
# An asterisk follows results filed as active; · = not tested or not shown; + = active, no number; [ ] = dose if it differs, or a comment. Only some compounds are listed: those with a hit (about 4.4% of all), similar ones and a draw of the others.
SMILES,tim23-1 inh,TIM10 inh,SUMO Mot1 rescue,PfHsp90 set2,tim10-1 inh,Mot1 SUMO dose
Cc1cc2n(n1)C(c1ccccc1)Nc1ccccc1-2 (centres undefined),18.8,34.3,22.0,·,31.1,·
C[C@H](O)CC(=O)O,-4.0,6.2,-6.5,18.6,-6.1,·
CCc1ccccc1NC(=O)N[C@@H](C)C(=O)OC,-4.6,-11.5,649.8*,8.8,-29.4,0.3
CCN(CC(=O)NCc1ccc(F)cc1)C(=O)c1cccnc1SC,0.2,13.2,-9.2,-11.0,-20.6,·
CC12CCC(=O)N1C(C(=O)Nc1ccccc1F)CS2 (centres undefined),-8.7,-0.6,792.6*,10.5,1.8,0.5
Cc1ccc(C(=O)c2cc([N+](=O)[O-])ccc2N2CCOCC2)cc1C,11.9,-7.8,-20.9,16.0,3.4,·
COc1ccc(OCC2NCCc3cc(OC)c(OC)cc32)cc1 (centres undefined),35.7,19.0,-19.4,-33.5,24.2,·
CCCCCCCN1C(Nc2ccccc2)=NC[C@@H]1CC(C)C,0.5,-5.8,610.7*,25.0,19.0,-1.0[21 µM]
COc1cccc(CNC(=O)CCCn2nc(C)c3c(C)n(-c4ccccc4)nc3c2=O)c1,19.5,3.9,531.1*,-2.2,31.2,0.2
COc1ccccc1-n1cnnc1SCC(=O)NC1CCCC1,5.3,-3.2,-10.0,6.1,-7.4,·
CC1(c2ccccc2Cl)NC(=O)N(CC(=O)Nc2ccc(N3CCCCC3)cc2)C1=O (centres undefined),-2.7,-7.0,4.9,17.6,15.2,·
COc1cccc(-c2cc(C(=O)N3CCOCC3)no2)c1,4.7,-11.7,4.6,-78.3,-4.2,·
COc1ccc(NC(=O)c2ccccc2NC(=O)NC2CCCCC2)cc1,27.4,27.8,521.9*,3.6,37.4,-0.2
COc1cccc(COC(=O)C2CC(=O)N(Cc3ccc(C)cc3)C2)c1OC (centres undefined),22.1,4.1,31.0,0.7,8.6,·
COc1ccc(/C=N\Nc2ccc([N+](=O)[O-])cc2)c(C(=O)O)c1OC,-6.5,12.8,455.4*,-22.9,-19.9,0.3
Cc1ccccc1S(=O)(=O)NC(=NCc1ccc(F)cc1)c1ccccc1,17.9,-0.6,6.0,8.6,1.9,·
CSc1cc(-c2ccncc2)nc(-c2ccc(Cl)cc2)c1,16.1,27.0,8.8,-10.6,13.0,·
COc1ccc(CCNCc2cc3ccc(C)cc3[nH]c2=O)cc1OC,15.4,-7.0,11.3,2.8,-8.6,·
CCOc1ccc(-c2c(C(=O)N/N=C/c3ccncc3)nnn2-c2nonc2N)cc1,-18.2,2.0,396.2*,-14.4,-8.4,0.7
COc1cccc(NC(=O)COc2ccc3c(c2)CCC3)c1,17.9,8.7,·,1.1,-35.0,·
O=C(c1cc(-c2ccc(Cl)c(Cl)c2)on1)N1CCN(c2ccccc2)CC1,2.4,-21.3,+,·,9.1,-0.1
N#CC1=C(SCC(N)=O)NC(=O)CC1c1cccc2ccccc12 (centres undefined),·,·,·,0.8,·,·
O=c1c2ccccc2nc(COc2ccccc2)n1/N=C/c1cn[nH]c1-c1ccccc1,9.9,26.5,647.1*,-34.4,14.4,-0.7
COC(=O)c1cc(S(=O)(=O)Nc2cc(OC)cc(OC)c2)cn1C,1.6,-3.4,107.3,21.3,-5.2,·
CCN(CC)S(=O)(=O)c1ccc(N=Nc2cc(C)cc(Br)c2O)cc1,29.3,22.5,140.0,0.2,23.9,·
SMILES,tim23-1 inh,TIM10 inh,SUMO Mot1 rescue,PfHsp90 set2,tim10-1 inh,Mot1 SUMO dose
CCN1C(=O)N/C(=C/c2ccc(C)o2)C1=O,3.6,9.8,-3.8,8.5,-7.2,·
O=C(NCc1cccc(F)c1F)C1CCC(=O)N(C2CC2)C1 (centres undefined),11.7,1.3,421.0*,0.4,4.0,0.5
CCOc1ccccc1Nc1nnc(SCc2nnc(-c3cc(OC)c(OC)c(OC)c3)o2)s1,20.8,19.0,608.1*,3.1,39.4,-0.4
COc1ccc(C(=O)Sc2ccc(Cl)cc2)cc1OC,25.5,14.5,+,-28.3,19.0,0.0
Cc1nn(C)cc1CNC(=O)C1CCC(=O)N(Cc2cccc(C(F)(F)F)c2)C1 (centres undefined),-9.2,5.6,374.7*,5.5,-6.0,-0.1
CCOC(=O)/C(C#N)=C/c1cccc(C)c1,·,·,-18.0,-5.2,·,·
CCOC(=O)C1=C(C)N=C2SCCC(=O)N2[C@@H]1/C=C/c1ccccc1,38.2,34.8,-29.1,1.1,29.0,·
CC1(OC(=O)CCc2ccccc2)C(=O)C=C2C=C(c3ccc(C#N)cc3)N(C3CCCC3)C=C2C1=O (centres undefined),2.1,-3.6,645.4*,·,2.2,0.2
CCCCN(C)C(=O)Cn1cnc2sc(C)c(S(=O)(=O)N3CCN(c4ccccc4OC)CC3)c2c1=O,8.9,-4.3,7.1,-39.5,6.6,·
CN1CCCC(n2nc(Cc3ccc(Cl)cc3)c3ccccc3c2=O)CC1 (centres undefined),-3.1,15.9,395.7*,9.5,20.7,-0.1
Cc1ccc(CC(=O)O/N=C(\N)c2cccc([N+](=O)[O-])c2)cc1,17.8,16.3,448.1*,-17.6,27.4,0.2
Cc1ccc2c(C)c(C(=O)N(C)C(C)c3ccncn3)oc2c1C (centres undefined),16.1,1.2,359.4*,7.8,8.9,0.3
CCOC(=O)c1c(C)[nH]c(O)c1C=Nc1ccccc1,7.0,-13.3,882.9*,·,-12.3,-0.3
COc1cc(-c2nnc(COc3ccc4cc(Br)ccc4c3)o2)cc(OC)c1OC,18.8,12.6,-2.7,-10.3,24.1,·
CCOC(=O)c1ccc(CNC(=O)Cn2nnc(-c3ccc(C)cc3)n2)o1,2.8,1.7,+,-25.5,9.6,0.9
CC/C(=N\NC(=O)c1nnn(-c2nonc2N)c1-c1ccc2c(c1)OCO2)c1ccccc1,6.5,0.4,-2.3,-9.4,8.9,·
Cc1cc(NC(=O)NC(=O)c2cccc(OC(F)(F)C(F)F)c2)n[nH]1,7.0,13.6,1.4,-17.0,7.1,·
CCS(=O)(=O)N1CCC(C(=O)N2CCc3ccccc3C2)CC1,5.7,-7.7,363.5*,-7.1,-25.5,0.2
C/C(CC(=O)NC1CCCCC1)=N\NC(=O)Cc1ccc(-c2ccccc2)cc1,5.0,9.9,437.0*,-59.7,-0.3,-0.1
CC(=O)c1cccc(NC(=O)CN(c2cccc(F)c2)S(C)(=O)=O)c1,15.9,5.0,681.8*,60.0,8.8,-0.3
O=C(NCc1ccco1)c1ccc(Cl)cc1[N+](=O)[O-],·,·,30.4,12.7,·,·
